# Laboratory results reported in PubChem BioAssay (NCATS).
# Calls of active or inactive are those of the source. The call rests on the fitted dose curve; in most records, active means well fitted curve in the direction sought with a large enough effect; inconclusive means small, poorly fitted or top-dose-only effect, or another doubt; inactive means no such curve, though single readings can be large or run the other way. Residues, ends and D or L forms follow the SMILES beside them. *: point of attachment. Cbz = O=C(OCc1ccccc1)*
# Test: qHTS for compounds that reverse cellular toxicity of Amyloid beta (A-beta) peptide in yeast: LOPAC Validation Assay (AID 720559)
# Details: yeast expressing A-beta; series mostly up to 46.1 µM
# Excerpt: The A-beta peptide is produced by the processing of the amyloid precursor protein (APP) by two proteases, beta and gamma secretases. […] A-beta42 is regarded as the most amyloidogenic form due to its hydrophobicity; however, precisely how A-beta42 induces neurotoxicity is unclear. To understand further this biology and its potential therapeutic implications for human neurodegenerative disease, a quantitative high-throughput screen for compounds that reverse the cellular toxicity of the A-beta peptide was developed.
# A yeast based screen was used because it recapitulates the salient feature of protein mis-folding disorder accurately. This cell-based phenotypic screen provides a significant, unbiased advantage by letting the compounds and models inform us which proteins or pathways are most relevant. The ideal chemical candidates would therefore have activity in both our primary yeast and secondary neuronal toxicity assays, as well as in mouse models. They will be valuable tools for dissecting diverse protein homeostasis pathologies and could potentially become the focus for future pre-clinical development. For this […] assay, inhibition of A-beta rescues the toxic effect in the yeast cell, resulting in increase of signals.
# NIH Chemical Genomics Center [NCGC]
# NIH Molecular Libraries Probe Centers Network [MLPCN]
# Assay Submitter (PI): Susan Lindquist, Whitehead Institute, Massachusetts Institute of Technology
# [1] Vassar R,et al (1999). Beta-secretase cleavage of Alzheimer's amyloid precursor protein by the transmembrane aspartic protease BACE. Science. 286: 735-741.
# [2] Yan R, et al (1999). Membrane-anchored aspartyl protease with Alzheimer's disease beta-secretase activity. Nature.
# Two and a half microliter / well of yeast growth medium were dispensed in a 1536 assay plate. Compounds were pinned using the Kalypsys robotic system followed by addition of 2.5 uL / well yeast solution. The assay plates were incubated at 30 C. After 48 hr, the absorbance signal at 600 nm was obtained using the PerkinElmer ViewLux plate reader to assess yeast growth. The data was normalized to the positive control of an equimolar mixture of ferric chloride (FeCl3) and clioquinol and to the negative control DMSO.
row,SMILES,outcome
1,NC(N)=[N+]1CCc2ccccc2C1,inactive
2,COc1cc(N)c(Cl)cc1C(=O)OCCN1CCCCC1,inactive
3,Oc1ccc(/C=C/c2ccc(/C=C/c3ccc(O)cc3)c(Br)c2)cc1,inactive
4,COC(=O)[C@H](NC(=O)c1cc(-c2ccccc2)nc2ccccc12)c1ccccc1,inactive
5,O=C(O)c1ccccc1Nc1cccc(OCc2ccc3ccccc3n2)c1,inactive
6,CCn1c(=O)[nH]c2cc(Cl)c(Cl)cc21,inactive
7,CC(C)NC[C@H](O)COc1cccc2ccccc12,inactive
8,CCCn1c(=O)c2c(ncn2C)n(CCC)c1=O,inactive
9,Nc1nc2c(nc(Br)n2C2OC3COP(=O)(O)O[C@@H]3C2O)c(=O)[nH]1 (stereo not given in full),inactive
10,CC(O)C(O)[C@H]1CNc2nc(N)[nH]c(=O)c2N1 (stereo not given in full),inactive
11,CCN(c1nc(N)c(C(=O)N=C(N)N)nc1Cl)C(C)C,inactive
12,C/C(=C\c1ccc(C(=O)O)cc1)c1ccc2c(c1)C(C)(C)CCC2(C)C,inactive
13,Cn1c(=O)c2[nH]c(-c3ccc(S(=O)(=O)O)cc3)nc2n(C)c1=O,inactive
14,CC[C@@H]1Cc2cc(O)ccc2C2=C1c1ccc(O)cc1C[C@H]2CC,inactive
15,CN1CCN(c2nc3cc(C(F)(F)F)ccc3n3cccc23)CC1,inactive
16,N[C@H](C(=O)O)c1cc(O)cc(O)c1,inactive
17,COC(=O)C(N)Cc1ccc(Cl)cc1 (stereo not given),inactive
18,c1ccc(C(NCCNC(c2ccccc2)c2ccccc2)c2ccccc2)cc1,inactive
19,COc1ccc(CCN(C)CCc2ccc(OC)c(OC)c2)cc1OC,inactive
20,COc1cc(CC(=O)O)ccc1O,inactive

row,SMILES,outcome
1,C[C@H](NC(=O)/C(C#N)=C/c1ccc(O)c(O)c1)c1ccccc1,inactive
2,NC1C=CC=C(C(=O)O)C1 (stereo not given),inactive
3,CC(/C=C/c1cccc(Oc2ccc(F)cc2)c1)N(O)C(N)=O (stereo not given),inactive
4,CCCc1c(-c2ccc(O)cc2)nn(-c2ccc(O)cc2)c1-c1ccc(O)cc1,inactive
5,Cc1cc2c(cc1Cl)N(C(=O)Nc1ccnc3ccccc13)CC2,inactive
6,N=C(N)c1ccc(N)cc1,inactive
7,CCSC(=N)N,inactive
8,CC(C)(CO)Cc1cc(C(C)(C)C)c(O)c(C(C)(C)C)c1,inactive
9,CC(=O)C(C)=O,inactive
10,NOCC(=O)O,inactive
11,Clc1nccc2c1ccc1ccccc12,inactive
12,N[C@@H](CCCC(=O)O)C(=O)O,inactive
13,CC(=O)[C@H]1CCC2C3CC=C4C[C@@H](OS(=O)(=O)O)CC[C@]4(C)C3CC[C@@]21C (stereo not given in full),inactive
14,Cc1nc(N=Nc2cc(S(=O)(=O)O)c3cc([N+](=O)[O-])cc(S(=O)(=O)O)c3c2)c(COP(=O)(O)O)c(C=O)c1O,inactive
15,CCCCCCCCCCC/C=C\C(C)(C)/C=C\CCCC(=O)O,inactive
16,COc1ccc(CCn2nnnc2C2(c3ccc(C)cc3)CC2)cc1,inactive
17,N=C(N)SCCN,inactive
18,CC(C)[C@H](NC(=O)OCc1ccccc1)C(=O)N[C@H](C=O)Cc1ccccc1 (Cbz-Val-Phe-aldehyde),inactive
19,CC(=O)/C(C)=N/O,inactive
20,Cc1ccc2c(c1)C(N1CCN(C)CC1)=Nc1cccnc1N2,inactive
